Each structure is given as a SMILES string. The source made the active and inactive calls. How the source made its calls: active means hit-call score of the fitted dose curve at least 0.9, where 1 is the maximum; inactive means score below 0.9.

Assay [1] in a line: ATG_CRE_CIS: Attagene CIS-FACTORIAL HepG2 Assay for human cAMP Responsive Element (CRE) binding protein 3 (AID 2282926). Conditions: HepG2 CRE cis-reporter, Attagene multiplexed mRNA; actives raise or lower the signal. In a few lines:
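Liver-derived HepG2, transfected with a CRE-containing reporter panel, exposed 24 h; transcript levels sized and quantified by capillary electrophoresis of labelled amplicons; signal changes either way referenced to vehicle.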

The target in assay [2] is CCAAT/enhancer-binding protein beta (Homo sapiens) (UniProt P17676). Briefly: ATG_C_EBP_CIS: Attagene CIS-FACTORIAL HepG2 Assay for human CCAAT/Enhancer Binding Protein (C/EBP) beta (AID 2282927). Conditions: HepG2 Attagene cis-factorial transcription factor reporter; actives raise or lower the signal. In a few lines: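 Changes in reporter mRNA, rather than exogenous chimeric receptor activity, reflect native C/EBP signalling in transfected HepG2 cells dosed for 24 h; transcripts are detected by RT-PCR and capillary electrophoresis.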

A short description of assay [3]: ATG_CMV_CIS: Attagene CIS-FACTORIAL HepG2 Assay for human CMV (Internal Marker) (AID 2282928).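 Further: endpoint acts as a background internal control marker rather than a target.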 Conditions: HepG2 CMV promoter reporter, transcription factor profiling; actives raise or lower the signal. In a few lines:
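24 h chemical treatment, HepG2 with transient multi-reporter transfection; RNA → oligo(dT) RT → PCR → 6-FAM extension → HpaI digest → CE fluorescence. Bidirectional fit, DMSO negative control.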

A short description of assay [4]: ATG_DR4_LXR_CIS: Attagene CIS-FACTORIAL HepG2 Assay for human Liver X Receptor (LXR), DR4 submotif (AID 2282929). Conditions: HepG2 Attagene DR4 cis-reporter, mRNA transcription; actives raise or lower the signal. In a few lines: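 Fluorescence intensity of labelled reporter cDNA fragments, separated by capillary electrophoresis, gives the signal. HepG2 cells bearing cis-regulated reporter constructs were treated 24 h; activity fitted bidirectionally relative to DMSO negative control.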

The target in assay [5] is Aryl hydrocarbon receptor (Homo sapiens) (UniProt P35869). Briefly: ATG_Ahr_CIS: Attagene CIS-FACTORIAL HepG2 Assay for human Aryl Hydrocarbon Receptor (Ahr) (AID 2282930). Conditions: HepG2 AhR cis-factorial reporter transcription; actives raise or lower the signal. In outline: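 HepG2, transient MRTU (cis) transfection, 24 h exposure. RNA → cDNA → PCR → 6-FAM primer extension → HpaI 2 h 37 C → CE. Fit: bidirectional, DMSO baseline.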

Assay [6] in a line: ATG_AP_1_CIS: Attagene CIS-FACTORIAL HepG2 Assay for human Activator Protein 1 (AP-1) (AID 2282931). Conditions: HepG2 Attagene cis-factorial AP-1 reporter mRNA; actives raise or lower the signal. In outline:
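Multiplexed HepG2 reporter assay, 24 h dosing. mRNA induction detected by RT-PCR plus capillary electrophoresis. Activity fitted in both directions against DMSO.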

A short description of assay [7]: ATG_AP_2_CIS: Attagene CIS-FACTORIAL HepG2 Assay for human Activator Protein 2 (AP-2) (AID 2282932). Conditions: HepG2 AP-2 cis-reporter, Attagene transcription factor profiling; actives raise or lower the signal. In outline: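 Transiently transfected HepG2 cells are exposed to chemical for 24 h. Reporter transcripts are then measured as fluorescence following RT-PCR and capillary separation, and gain- or loss-of-signal is fitted relative to DMSO.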

The nature of assay [8]: ATG_BRE_CIS: Attagene CIS-FACTORIAL HepG2 Assay for human Bone Morphogenetic Protein (BMP) Response Element (BRE) (AID 2282933). Conditions: HepG2 BMP response element reporter, Attagene transcription factor profiling; actives raise or lower the signal. In a few lines:
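Gain- or loss-of-signal was derived by bidirectional fitting against DMSO controls. The signal came from reporter mRNA, measured by RT-PCR and capillary electrophoresis, in HepG2 cells transiently carrying multiple reporter units and dosed for 24 h.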

The target in assay [9] is Retinoic acid receptor alpha (Homo sapiens) (UniProt P10276). Briefly: ATG_DR5_RAR_CIS: Attagene CIS-FACTORIAL HepG2 Assay for human Retinoic Acid Receptor Alpha (RARE), DR5 submotif (AID 2282934). Conditions: HepG2 Attagene cis-factorial RARE DR5 reporter, mRNA; actives raise or lower the signal. In outline:
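HepG2, transient cis-reporter transfection, 24 h exposure. mRNA readout: RT-PCR, FAM label, HpaI cut, capillary electrophoresis. DMSO baseline, gain/loss fitting.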

The nature of assay [10]: ATG_E_Box_CIS: Attagene CIS-FACTORIAL HepG2 Assay for human Enhancer Box (E-box) (AID 2282936). Conditions: HepG2 E-box cis-reporter transcription, actives raise or lower the signal. In outline:
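Fluorescent reporter fragments separated by capillary electrophoresis gave the signal; mRNA came from HepG2 cells transfected with cis-element reporters and treated 24 h. Curves fitted bidirectionally relative to DMSO controls.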

Assay [11] is described as follows: ATG_M_61_CIS: Attagene CIS-FACTORIAL HepG2 Assay for M61 Transcription Factor (Internal Marker) (AID 2282937). Conditions: HepG2 Attagene CIS-FACTORIAL M61 internal marker reporter; actives raise or lower the signal. In outline:
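Endogenous transcription factor activity in HepG2 is read through transiently transfected cis-element reporter units. After 24 h dosing, RNA undergoes reverse transcription, PCR and primer extension with 6-FAM before capillary electrophoresis; DMSO-referenced bidirectional fit.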

Assay [12] is described as follows: ATG_EGR_CIS: Attagene CIS-FACTORIAL HepG2 Assay for human Early Growth Response 1 (EGR1) (AID 2282938). Conditions: HepG2 Attagene CIS-FACTORIAL EGR reporter mRNA; actives raise or lower the signal. In outline: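 Activity is taken as induction or loss of reporter mRNA versus DMSO, fitted bidirectionally. Transcripts from cis-regulated reporter units in transiently transfected HepG2 were measured after 24 h by RT-PCR with capillary electrophoresis.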

The nature of assay [13]: ATG_M_19_CIS: Attagene CIS-FACTORIAL HepG2 Assay for M19 Transcription Factor (Internal Marker) (AID 2282939). Conditions: HepG2 Attagene CIS-FACTORIAL M19 internal marker reporter; actives raise or lower the signal. In outline:
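Following a 24 h exposure, RNA from transfected HepG2 cells was reverse-transcribed, PCR-amplified with reporter-specific primers, end-labelled with 6-FAM and HpaI-digested before capillary separation. Values represent gain or loss versus DMSO.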

A short description of assay [14]: ATG_Ets_CIS: Attagene CIS-FACTORIAL HepG2 Assay for human Erythroblast Transformation Specific (ETS) (AID 2282941). Conditions: HepG2 ETS cis-reporter transcription, actives raise or lower the signal. In a few lines:
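Cis-regulated reporter mRNA induction in HepG2 (transient transfection), 24 h exposure, RT-PCR plus capillary electrophoresis detection; DMSO serves as negative control and baseline.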

The target in assay [15] is Hepatocyte nuclear factor 3-beta (Homo sapiens) (UniProt Q9Y261). Briefly: ATG_FoxA2_CIS: Attagene CIS-FACTORIAL HepG2 Assay for human Forkhead box A2 (FOXA2) (AID 2282942). Conditions: HepG2 cis-reporter transcription factor activity, 24 h; actives raise or lower the signal. In a few lines: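 Reporter transcript induction is measured by fluorescence after capillary electrophoresis of RT-PCR products from HepG2 cells exposed 24 h. Cis-regulated reporter units report endogenous factor activity; curves fitted both directions against DMSO.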

A short description of assay [16]: ATG_FoxO_CIS: Attagene CIS-FACTORIAL HepG2 Assay for human Forkhead box O (FoxO) (AID 2282943). Conditions: HepG2 Attagene cis-reporter, FoxO element, mRNA; actives raise or lower the signal. In a few lines: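 Human hepatoma HepG2 cells carry transiently introduced reporter transcription units controlled by cis promoter elements. Chemical treatment lasted 24 h, and mRNA signal was compared with DMSO.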

Assay [17] is described as follows: ATG_GATA_CIS: Attagene CIS-FACTORIAL HepG2 Assay for human GATA Binding Protein (AID 2282944). Conditions: HepG2 GATA cis-element reporter, Attagene multiplex mRNA; actives raise or lower the signal. In outline:
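DMSO serves as negative control and baseline for bidirectional fitting of reporter mRNA changes. HepG2 cells bearing transiently transfected cis-promoter reporters were exposed 24 h; transcripts detected via RT-PCR and capillary electrophoresis.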

Assay [18] can be described thus: ATG_GLI_CIS: Attagene CIS-FACTORIAL HepG2 Assay for human Zinc Finger Protein GLI1 (AID 2282945). Conditions: HepG2, Attagene cis-factorial reporter mRNA, GLI element; actives raise or lower the signal. In outline: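 Bidirectional curve fits relative to DMSO, using reporter mRNA levels from RT-PCR plus capillary electrophoresis. Cells were HepG2 transiently carrying cis-regulated reporter constructs, harvested 24 h after dosing.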

The target in assay [19] is Bile acid receptor (Homo sapiens) (UniProt Q96RI1). Briefly: ATG_IR1_CIS: Attagene CIS-FACTORIAL HepG2 Assay for human Nuclear Receptor Subfamily 1 Group H Member 4 (NR1H4), IR1 submotif (AID 2282946). Conditions: IR1 reporter transcription, actives raise or lower the signal. In outline: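 HepG2 cells transiently transfected with multiplexed cis-element reporter units read endogenous transcription factor activity. After 24 h compound exposure, reporter mRNA was quantified by RT-PCR, fluorescent labelling, HpaI digestion and capillary electrophoresis; bidirectional fitting versus DMSO baseline.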

The target in assay [20] is Transcription factor E2F1 (Homo sapiens) (UniProt Q01094). Briefly: ATG_E2F_CIS: Attagene CIS-FACTORIAL HepG2 Assay for human E2F Transcription Factor 1 (AID 2282935). Conditions: HepG2 Attagene cis-reporter, E2F reporter RNA transcripts; actives raise or lower the signal. In outline:
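Fluorescent RT-PCR products, digested with HpaI for 2 h at 37 C, are separated by capillary electrophoresis. Source RNA comes from transfected HepG2 cultures treated for 24 h.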

Sequence of Retinoic acid receptor alpha (Homo sapiens) (P10276 whole entry, looked up): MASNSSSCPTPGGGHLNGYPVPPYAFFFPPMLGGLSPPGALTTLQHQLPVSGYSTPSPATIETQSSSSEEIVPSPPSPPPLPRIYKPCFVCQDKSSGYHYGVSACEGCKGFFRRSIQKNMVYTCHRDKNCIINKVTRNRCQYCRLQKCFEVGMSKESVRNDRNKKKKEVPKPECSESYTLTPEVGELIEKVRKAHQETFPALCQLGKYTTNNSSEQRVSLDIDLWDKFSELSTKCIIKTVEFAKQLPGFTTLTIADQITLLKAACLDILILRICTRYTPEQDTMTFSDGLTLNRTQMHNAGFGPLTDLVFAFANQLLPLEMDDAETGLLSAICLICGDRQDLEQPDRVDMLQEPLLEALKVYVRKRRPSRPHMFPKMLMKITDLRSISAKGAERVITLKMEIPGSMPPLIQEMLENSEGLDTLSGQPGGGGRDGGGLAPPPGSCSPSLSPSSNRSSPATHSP
Sequence of CCAAT/enhancer-binding protein beta (Homo sapiens) (P17676 whole entry, looked up): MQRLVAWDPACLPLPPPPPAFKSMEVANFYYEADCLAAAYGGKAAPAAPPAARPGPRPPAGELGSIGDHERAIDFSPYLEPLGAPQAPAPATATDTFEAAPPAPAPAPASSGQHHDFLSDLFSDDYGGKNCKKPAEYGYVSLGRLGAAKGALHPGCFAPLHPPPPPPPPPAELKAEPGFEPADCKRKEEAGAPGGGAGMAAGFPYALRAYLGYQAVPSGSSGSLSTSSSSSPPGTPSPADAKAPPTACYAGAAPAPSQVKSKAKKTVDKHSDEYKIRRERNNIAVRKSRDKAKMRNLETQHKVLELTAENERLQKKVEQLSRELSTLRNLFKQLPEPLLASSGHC
Sequence of Hepatocyte nuclear factor 3-beta (Homo sapiens) (Q9Y261 whole entry, looked up): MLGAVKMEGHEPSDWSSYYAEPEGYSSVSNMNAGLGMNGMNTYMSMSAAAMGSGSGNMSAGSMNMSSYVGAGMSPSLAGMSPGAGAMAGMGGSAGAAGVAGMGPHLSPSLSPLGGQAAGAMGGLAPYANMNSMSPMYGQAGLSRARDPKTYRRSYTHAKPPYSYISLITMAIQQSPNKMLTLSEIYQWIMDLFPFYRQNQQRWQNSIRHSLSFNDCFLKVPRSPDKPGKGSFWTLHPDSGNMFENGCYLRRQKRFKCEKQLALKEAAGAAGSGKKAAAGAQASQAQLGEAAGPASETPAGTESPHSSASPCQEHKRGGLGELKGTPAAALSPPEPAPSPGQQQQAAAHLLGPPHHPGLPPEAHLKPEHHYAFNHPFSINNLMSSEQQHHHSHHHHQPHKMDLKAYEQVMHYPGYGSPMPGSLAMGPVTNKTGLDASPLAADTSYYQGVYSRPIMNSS
Sequence of Bile acid receptor (Homo sapiens) (Q96RI1 whole entry, looked up): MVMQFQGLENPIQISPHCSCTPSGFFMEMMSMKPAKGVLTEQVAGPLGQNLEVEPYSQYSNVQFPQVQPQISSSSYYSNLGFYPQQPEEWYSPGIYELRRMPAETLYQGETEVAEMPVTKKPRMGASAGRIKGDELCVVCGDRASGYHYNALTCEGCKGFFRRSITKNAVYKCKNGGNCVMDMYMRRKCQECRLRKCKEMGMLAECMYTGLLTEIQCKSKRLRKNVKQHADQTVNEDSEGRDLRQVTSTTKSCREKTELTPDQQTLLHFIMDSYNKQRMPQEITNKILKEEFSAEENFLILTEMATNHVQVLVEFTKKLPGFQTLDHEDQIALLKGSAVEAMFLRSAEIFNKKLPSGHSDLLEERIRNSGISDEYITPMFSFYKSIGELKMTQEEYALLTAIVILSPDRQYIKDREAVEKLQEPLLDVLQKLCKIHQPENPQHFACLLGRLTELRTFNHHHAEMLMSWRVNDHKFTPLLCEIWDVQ
Sequence of Aryl hydrocarbon receptor (Homo sapiens) (P35869 whole entry, looked up): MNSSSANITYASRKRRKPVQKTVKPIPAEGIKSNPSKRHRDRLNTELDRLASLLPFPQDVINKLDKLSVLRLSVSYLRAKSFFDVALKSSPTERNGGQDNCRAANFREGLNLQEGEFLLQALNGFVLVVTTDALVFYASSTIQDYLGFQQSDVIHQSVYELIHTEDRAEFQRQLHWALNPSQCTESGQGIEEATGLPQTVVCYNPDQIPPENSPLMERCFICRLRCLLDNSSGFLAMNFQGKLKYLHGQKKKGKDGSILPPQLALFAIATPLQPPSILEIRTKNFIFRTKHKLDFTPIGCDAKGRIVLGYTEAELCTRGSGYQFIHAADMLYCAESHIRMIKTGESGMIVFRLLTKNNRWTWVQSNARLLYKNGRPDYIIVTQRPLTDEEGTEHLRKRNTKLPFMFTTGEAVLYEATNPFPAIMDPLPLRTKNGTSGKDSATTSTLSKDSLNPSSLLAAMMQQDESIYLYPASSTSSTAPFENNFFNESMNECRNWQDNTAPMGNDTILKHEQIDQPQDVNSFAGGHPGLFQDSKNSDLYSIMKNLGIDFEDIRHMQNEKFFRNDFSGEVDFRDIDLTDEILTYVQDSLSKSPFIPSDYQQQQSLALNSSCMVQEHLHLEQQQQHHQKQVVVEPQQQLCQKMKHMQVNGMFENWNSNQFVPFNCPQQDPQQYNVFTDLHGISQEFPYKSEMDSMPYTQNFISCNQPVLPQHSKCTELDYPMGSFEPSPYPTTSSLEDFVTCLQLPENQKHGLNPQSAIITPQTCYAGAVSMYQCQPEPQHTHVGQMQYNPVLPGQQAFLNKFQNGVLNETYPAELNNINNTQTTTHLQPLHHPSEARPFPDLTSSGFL
Sequence of Transcription factor E2F1 (Homo sapiens) (Q01094 whole entry, looked up): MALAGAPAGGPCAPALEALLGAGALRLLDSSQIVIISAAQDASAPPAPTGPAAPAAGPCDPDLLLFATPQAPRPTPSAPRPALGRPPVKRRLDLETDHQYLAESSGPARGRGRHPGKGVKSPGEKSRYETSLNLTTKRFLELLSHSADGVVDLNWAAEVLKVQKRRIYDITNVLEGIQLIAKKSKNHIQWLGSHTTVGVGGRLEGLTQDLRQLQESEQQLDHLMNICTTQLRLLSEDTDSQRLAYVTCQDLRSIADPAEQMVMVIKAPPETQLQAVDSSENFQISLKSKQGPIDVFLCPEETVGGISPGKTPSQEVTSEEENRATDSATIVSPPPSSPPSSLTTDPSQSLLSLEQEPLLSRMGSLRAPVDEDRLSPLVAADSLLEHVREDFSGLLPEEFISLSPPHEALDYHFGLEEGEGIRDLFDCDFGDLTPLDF

Take `C[C@H](CCC(=O)NCC(=O)O)[C@H]1CC[C@H]2[C@@H]3[C@H](O)C[C@@H]4C[C@H](O)CC[C@]4(C)[C@H]3C[C@H](O)[C@]12C`: the outcome in assay [1], in [2], in assay [3], in assay [4], in assay [5] and in assay [6] was inactive. Moreover, the molecule was called inactive in assay [7], in [8], in [9], in assay [10], in assay [11] and in [12]. Further, the molecule was called inactive in assay [13], in [14], in assay [15], in assay [16], in [17] and in assay [18]. Further, the molecule was classed as inactive in [19].
What is called AC50 is the midpoint of the concentration-response curve, whichever way the signal moves. As to `O=C1OC(=O)c2c(Cl)c(Cl)c(Cl)c(Cl)c21`, the molecule was called inactive in assay [1], in assay [2], in assay [3], in [4], in assay [6] and in assay [7]. The molecule was classed as inactive in assay [8], in assay [9], in [11], in assay [12], in [13] and in [14]. The result in [16], in [18] and in assay [19] was inactive. In assay [5], the AC50 was 36.2 µM (active).
Regarding `Cc1ccc(N)c(S(=O)(=O)O)c1`, the outcome in [1], in assay [2], in [3], in [4], in assay [5] and in assay [6] was inactive. Also, the outcome in [7], in assay [8], in assay [9], in assay [10], in [11] and in [12] was inactive. Moreover, the molecule was called inactive in assay [13], in assay [14], in [15], in assay [16], in [17] and in assay [19].
As for `CCOc1ccc(N=Nc2ccc(C=Cc3ccc(N=Nc4ccc(OCC)cc4)cc3S(=O)(=O)O)c(S(=O)(=O)O)c2)cc1`, the outcome in assay [1], in [2], in [3], in assay [4], in assay [6] and in assay [7] was inactive. The result in assay [20], in [10], in assay [11], in [12], in assay [13] and in assay [14] was inactive. Also, the molecule was called inactive in assay [15], in [16] and in assay [17]. For the same molecule, the values for the AC50 in assay [5] and in assay [8] were 12.2 µM (active) and 7.28 µM (active), respectively.
Take `COC(=O)c1ccc(C)cc1C1=NC(C)(C(C)C)C(=O)N1` (stereo unspecified) (tested in a mixture with another compound): the molecule was classed as inactive in [1], in assay [2], in [3], in assay [4], in assay [5] and in [6]. The result in [7], in assay [8], in [9], in [10], in assay [11] and in assay [13] was inactive. Further, the result in assay [14], in [15] and in assay [17] was inactive.
With `CC/C=C\CCOC(=O)CC`, the call in [1], in [2], in assay [3], in assay [4], in assay [5] and in [6] was inactive. Moreover, the molecule was classed as inactive in assay [7], in assay [8], in assay [10], in assay [11], in assay [12] and in [13]. Moreover, the molecule was called inactive in assay [14], in assay [15], in assay [16], in assay [17] and in [18].
Take `CCCCCCCCCCCC(=O)OCC(O)CO` (stereo unspecified): the figures for the AC50 in [1], in assay [5] and in assay [6] were 48.2 µM (active), 21.3 µM (active) and 158 µM (active), respectively. Besides, the outcome in assay [2], in assay [3], in [4], in assay [7], in [8] and in [20] was inactive. Further, the outcome in assay [10], in assay [11], in assay [12], in assay [13], in assay [14] and in [16] was inactive. In addition, the result in assay [18] was inactive.
With `CC1(C)COCN1`, the result in [1], in [2], in assay [3], in assay [4], in assay [5] and in assay [6] was inactive. Moreover, the outcome in assay [7], in [8], in assay [9], in assay [10], in assay [11] and in [13] was inactive. Also, the molecule was classed as inactive in assay [14], in [15], in [16], in assay [17], in assay [18] and in assay [19].

(Values after PubChem BioAssay (EPA / NIEHS).)
